Results filed as inconclusive are left out. Activity calls are given as the source filed them. Calls come from the whole dose curve; as a rule, active = well fitted cell-killing curve with a large enough effect; inconclusive = small, poorly fitted or top-dose-only effect, or effect the other way; inactive = flat fitted curve, though single readings scatter. *1 amine or outer side, *2 acyl side, *3 side chain or, on linkers, in order; H or OH if unused. Where a SMILES comes first, the peptide text is derived from it. [ ]: non-standard residue; d: D form. X4 = CC(C)=CCc1cc(C(O)C(N[*:1])C(=O)[*:2])ccc1O
Experiments:
Test in all cases: Primary qHTS to identify gynecologic anti-cancer compounds using libraries of approved drugs and bioactive compounds (AID 1345084); note: nearly all actives have a fitted effect of over 55% in size
C33A = conditions: Gynecologic cancer cell panel viability, ATPlite luminescence, 48 h; series mostly up to 57.5 µM
How it was run: (§1)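 Cell viability after 48 h drug treatment, ATPlite luminescence readout; five doses.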

CAOV3 = conditions: Gynecologic cancer cell panel viability, ATPlite luminescence, 48 h; series mostly up to 57.5 µM
How it was run: as §1

CASKI = conditions: Gynecologic cancer cell panel viability, ATPlite luminescence, 48 h; series mostly up to 57.5 µM
How it was run: as §1

Es-2 = conditions: Gynecologic cancer cell panel viability, ATPlite luminescence, 48 h; series mostly up to 57.5 µM
How it was run: as §1

HeLa = conditions: Gynecologic cancer cell panel viability, ATPlite luminescence, 48 h; series mostly up to 57.5 µM
How it was run: as §1

Hek293T = conditions: Gynecologic cancer cell panel viability, ATPlite luminescence, 48 h, control line for the selectivity index; series mostly up to 57.5 µM
How it was run: as §1

JEG-3 = conditions: Gynecologic cancer cell panel viability, ATPlite luminescence, 48 h; series mostly up to 57.5 µM
How it was run: as §1

OV90 = conditions: Gynecologic cancer cell panel viability, ATPlite luminescence, 48 h; series mostly up to 57.5 µM
How it was run: as §1

PA-1 = conditions: Gynecologic cancer cell panel viability, ATPlite luminescence, 48 h; series mostly up to 57.5 µM
How it was run: as §1

SKOV3 = conditions: Gynecologic cancer cell panel viability, ATPlite luminescence, 48 h; series mostly up to 57.5 µM
How it was run: as §1

Tov-21-G = conditions: Gynecologic cancer cell panel viability, ATPlite luminescence, 48 h; series mostly up to 57.5 µM
How it was run: as §1

Tov112D = conditions: Gynecologic cancer cell panel viability, ATPlite luminescence, 48 h; series mostly up to 57.5 µM
How it was run: as §1
% is set by controls: 0 for no effect and ±100 for the full control effect.

OCc1ccc(O[C@@H]2O[C@H](CO)[C@@H](O)[C@H](O)[C@H]2O)cc1
inactive: Potency (C33A) | Potency (CAOV3) | Potency (CASKI) | Potency (Es-2) | Potency (HeLa) | Potency (Hek293T) | Potency (JEG-3) | Potency (OV90) | Potency (PA-1) | Potency (SKOV3) | Potency (Tov-21-G) | Potency (Tov112D)

C[C@@H]1O[C@@H](O[C@@H]2CO[C@@H](O[C@H]3CC[C@@]4(C)C(CC[C@]5(C)C4CC=C4[C@@H]6CC(C)(C)CC[C@]6(C(=O)O[C@@H]6O[C@H](CO)[C@@H](O)[C@H](O)[C@H]6O)CC[C@]45C)[C@]3(C)CO)[C@H](O)[C@H]2O[C@@H]2O[C@H](CO)[C@@H](O)[C@H](O)[C@H]2O)[C@H](O)[C@H](O)[C@H]1O (stereo partly specified)
inactive: activity change, negative = cytotoxicity (C33A) 16.4% [at 11.6 µM] | activity change, negative = cytotoxicity (CAOV3) 15.5% [at 11.6 µM] | activity change, negative = cytotoxicity (CASKI) 3.56% [at 11.6 µM] | activity change, negative = cytotoxicity (Es-2) 19.8% [at 11.6 µM] | activity change, negative = cytotoxicity (HeLa) -1.12% [at 11.6 µM] | activity change, negative = cytotoxicity (Hek293T) -12.7% [at 11.6 µM] | activity change, negative = cytotoxicity (JEG-3) -4.12% [at 11.6 µM] | activity change, negative = cytotoxicity (OV90) -13.3% [at 11.6 µM] | activity change, negative = cytotoxicity (PA-1) -2.56% [at 11.6 µM] | activity change, negative = cytotoxicity (SKOV3) 6.8% [at 11.6 µM] | activity change, negative = cytotoxicity (Tov-21-G) 4.72% [at 11.6 µM] | activity change, negative = cytotoxicity (Tov112D) 0.619% [at 11.6 µM]

O=C1C=CC(O)(/C=C/C(=O)OC[C@H]2O[C@@H](Oc3ccc(O)cc3)[C@H](O)[C@@H](O)[C@@H]2O)C=C1
inactive: Potency (C33A) | Potency (CAOV3) | Potency (CASKI) | Potency (Es-2) | Potency (HeLa) | Potency (Hek293T) | Potency (JEG-3) | Potency (OV90) | Potency (PA-1) | Potency (SKOV3) | Potency (Tov-21-G) | Potency (Tov112D)

COCC1OC(OC(C)(C)C2CCC3(C)C=C(C4CCC5C4(C)CC(O)C4OC(C(C)(C)OC6OC(CO)C(O)C(O)C6NC(C)=O)CCC45C)CCC3O2)C(NC(C)=O)C(O)C1O (stereo unspecified)
inactive: activity change, negative = cytotoxicity (C33A) 10.6% [at 11.6 µM] | activity change, negative = cytotoxicity (CAOV3) -5.9% [at 11.6 µM] | activity change, negative = cytotoxicity (CASKI) 12.8% [at 11.6 µM] | activity change, negative = cytotoxicity (Es-2) 0.877% [at 11.6 µM] | activity change, negative = cytotoxicity (HeLa) 1.62% [at 11.6 µM] | activity change, negative = cytotoxicity (Hek293T) -4.4% [at 11.6 µM] | activity change, negative = cytotoxicity (JEG-3) 3.33% [at 11.6 µM] | activity change, negative = cytotoxicity (OV90) 3.61% [at 11.6 µM] | activity change, negative = cytotoxicity (PA-1) -1.55% [at 11.6 µM] | activity change, negative = cytotoxicity (SKOV3) 9.88% [at 11.6 µM] | activity change, negative = cytotoxicity (Tov-21-G) 1.68% [at 11.6 µM] | activity change, negative = cytotoxicity (Tov112D) -1.97% [at 11.6 µM]

COC(=O)N(C)c1c(N)nc(-c2nn(Cc3ccccc3F)c3ncccc23)nc1N
inactive: Potency (C33A) | Potency (CAOV3) | Potency (CASKI) | Potency (Es-2) | Potency (HeLa) | Potency (Hek293T) | Potency (JEG-3) | Potency (OV90) | Potency (PA-1) | Potency (SKOV3) | Potency (Tov-21-G) | Potency (Tov112D)

C[C@@H]1O[C@@H](O[C@H]2[C@H](O[C@H]3[C@H](O)[C@@H](C(=O)O)O[C@@H](O[C@H]4CC[C@@]5(C)C(CC[C@]6(C)C5CC[C@]57OC[C@@]8(CCC(C)(C)CC85)[C@H](O)C[C@]76C)C4(C)C)[C@@H]3O[C@@H]3O[C@H](CO)[C@@H](O[C@@H]4OC[C@@H](O)[C@H](O)[C@H]4O)[C@H](O)[C@H]3O)O[C@H](CO)[C@H](O)[C@@H]2O)[C@H](O)[C@H](O)[C@H]1O (stereo partly specified)
inactive: activity change, negative = cytotoxicity (C33A) -0.321% [at 6.55 µM] | activity change, negative = cytotoxicity (CAOV3) 1.86% [at 6.55 µM] | activity change, negative = cytotoxicity (CASKI) 3.57% [at 6.55 µM] | activity change, negative = cytotoxicity (Es-2) -2.01% [at 6.55 µM] | activity change, negative = cytotoxicity (HeLa) 1.31% [at 6.55 µM] | activity change, negative = cytotoxicity (Hek293T) 4.69% [at 6.55 µM] | activity change, negative = cytotoxicity (JEG-3) 1.85% [at 6.55 µM] | activity change, negative = cytotoxicity (OV90) -19.1% [at 6.55 µM] | activity change, negative = cytotoxicity (PA-1) 5.43% [at 6.55 µM] | activity change, negative = cytotoxicity (SKOV3) 0% [at 6.55 µM] | activity change, negative = cytotoxicity (Tov-21-G) -4.6% [at 6.55 µM] | activity change, negative = cytotoxicity (Tov112D) 10.2% [at 6.55 µM]

CC1(C)CC[C@]2(C(=O)O)CC[C@]3(C)C(=CCC4[C@@]5(C)CC[C@H](O[C@@H]6O[C@H](CO)[C@@H](O)[C@H](O)[C@H]6O[C@@H]6O[C@H](CO)[C@@H](O)[C@H](O)[C@H]6O)[C@@](C)(CO)C5CC[C@]43C)[C@@H]2C1 (stereo partly specified)
inactive: Potency (C33A) | Potency (CAOV3) | Potency (CASKI) | Potency (Es-2) | Potency (HeLa) | Potency (Hek293T) | Potency (JEG-3) | Potency (OV90) | Potency (PA-1) | Potency (SKOV3) | Potency (Tov-21-G) | Potency (Tov112D)

OC/C=C/c1ccc(O[C@@H]2O[C@H](CO)[C@@H](O)[C@H](O)[C@H]2O)cc1
inactive: Potency (C33A) | Potency (CAOV3) | Potency (CASKI) | Potency (Es-2) | Potency (HeLa) | Potency (Hek293T) | Potency (JEG-3) | Potency (OV90) | Potency (PA-1) | Potency (SKOV3) | Potency (Tov-21-G) | Potency (Tov112D)

COC(=O)C12CCC(C)C(C)C1C1=CCC3C4(C)CCC(OC(C)=O)C(C)(C)C4CCC3(C)C1(C)CC2 (stereo unspecified)
inactive: Potency (C33A) | Potency (CAOV3) | Potency (CASKI) | Potency (Es-2) | Potency (HeLa) | Potency (Hek293T) | Potency (JEG-3) | Potency (OV90) | Potency (PA-1) | Potency (SKOV3) | Potency (Tov-21-G) | Potency (Tov112D)

CC(C)(C)NCCCNC(=O)c1cccc(Br)c1
inactive: Potency (C33A) | Potency (CAOV3) | Potency (CASKI) | Potency (Es-2) | Potency (HeLa) | Potency (Hek293T) | Potency (JEG-3) | Potency (OV90) | Potency (PA-1) | Potency (SKOV3) | Potency (Tov-21-G) | Potency (Tov112D)

CC(=O)C12OC(C)(C)OC1CC1C3CCC4=CC(=O)C=CC4(C)C3(F)C(O)CC12C (stereo unspecified)
inactive: Potency (C33A) | Potency (CAOV3) | Potency (CASKI) | Potency (Es-2) | Potency (HeLa) | Potency (Hek293T) | Potency (JEG-3) | Potency (OV90) | Potency (PA-1) | Potency (SKOV3) | Potency (Tov-21-G) | Potency (Tov112D)

CC(C)=CCc1cc(C(O)C2NC(=O)CNC(=O)C(Cc3c[nH]c4ccccc34)NC(=O)C3CCCN3C(=O)CNC(=O)C(C(C)C)NC(=O)CNC2=O)ccc1O (stereo unspecified) (cyclo(G[X4]GVGPW); configuration not given here)
inactive: activity change, negative = cytotoxicity (C33A) 7.59% [at 11.6 µM] | activity change, negative = cytotoxicity (CAOV3) -21.2% [at 11.6 µM] | activity change, negative = cytotoxicity (CASKI) -0.505% [at 11.6 µM] | activity change, negative = cytotoxicity (Es-2) 0.641% [at 11.6 µM] | activity change, negative = cytotoxicity (HeLa) 5.32% [at 11.6 µM] | activity change, negative = cytotoxicity (Hek293T) -0.92% [at 11.6 µM] | activity change, negative = cytotoxicity (JEG-3) 7.66% [at 11.6 µM] | activity change, negative = cytotoxicity (OV90) 5.8% [at 11.6 µM] | activity change, negative = cytotoxicity (PA-1) -1.16% [at 11.6 µM] | activity change, negative = cytotoxicity (SKOV3) 0% [at 11.6 µM] | activity change, negative = cytotoxicity (Tov-21-G) -4.16% [at 11.6 µM] | activity change, negative = cytotoxicity (Tov112D) -6.73% [at 11.6 µM]

CCOc1cc(C)c(Cl)cc1S(=O)(=O)n1cnc2ccccc21
inactive: Potency (C33A) | Potency (CAOV3) | Potency (CASKI) | Potency (Es-2) | Potency (HeLa) | Potency (Hek293T) | Potency (JEG-3) | Potency (OV90) | Potency (PA-1) | Potency (SKOV3) | Potency (Tov-21-G) | Potency (Tov112D)

Source: PubChem BioAssay (NCATS)
